According to PubChem BioAssay (Tox21):
Where “and” joins values, the source holds several entries; their conditions need not be identical. Equal entries are not always repeated. Results filed as inconclusive are left out. A number with no mark means an inactive call. Calls of active or inactive are those of the source. The call rests on the fitted dose curve; in most records, active means well fitted cell-killing curve with a large enough effect in the repeat runs; inconclusive means weak or mixed curves, or effect the other way; inactive means flat fitted curve, though single readings scatter.

Experiment: qHTS RealTime-Glo MT Cell Viability Assay in HEK293 cells - 32 hour (AID 1224868); further: nearly all actives have a fitted effect of over 50% in size; on activity change, negative = cytotoxic: top concentration of the series differs between compounds
Details: RealTime-Glo luminescence; series mostly up to 76.8 µM; activity change, negative = cytotoxic: at the top concentration
Excerpt: National Center for Advancing Translational Sciences [NCATS]
NIH Chemical Genomics Center [NCGC]
U.S. Environmental Protection Agency [EPA]
National Institutes of Environmental Health Sciences [NIEHS]
National Toxicology Program [NTP]
U.S. Food and Drug Administration [FDA]
Measure of cell viability is critical in the cell-base assay. Analysis of cell viability is necessary for the characterization of cell responses to cytotoxic drugs and environmental stress. A RealTime-Glo MT Cell Viability Assay to monitor cell viability in real time of continues cell culture during 40 hours of compound treatment was used to screen Tox21 10K library compounds in Hek293 cells. The RealTime-Glo MT Cell Viability Assay is a nonlytic, homogeneous, bioluminescent method to measure cell viability in real time using a simple, plate-based method. The assay involves adding NanoLuc luciferase and a cell-permeant prosubstrate to cells in culture. Viable cells reduce the proprietary prosubstrate to generate a substrate for NanoLuc luciferase. This substrate diffuses from cells into the surrounding culture medium, where it is rapidly used by the NanoLuc Enzyme to produce a luminescent signal. The signal correlates with the number of viable cells, making the assay well suited for cytotoxicity studies.
Tox21 Assay Protocol Summary:
The mixture of Hek293 cell suspension and reagents were dispensed at 600cells/6 ul/well in 1536-well tissue culture treated black solid bottom plates using a Multidrop dispenser. After the assay plates were incubated at a 37 C/5% CO2 incubator for 5 hours, 23 nL of compounds dissolved in DMSO, positive and negative controls was transferred to the assay plate by a pintool work station. The plates were incubated at 37 C for 40 hours. The luminescence intensity were measured at 0h, 8h, 16h, 24h, 32h and 40h time points using ViewLux plate reader during compound treatment.
On the % scale 0 is the no-effect control and ±100 the full control effect; potency means the concentration at half of the fitted maximal effect.

SMILES	activity change, negative = cytotoxic	Potency
Cc1c(N)cccc1C(F)(F)F	-0.976% [at 35.3 µM]	–
Nc1ccc(C(=O)O)c(O)c1	-0.485% [at 35.3 µM]	–
CCCCCCCCCCCC(=O)OCC(C)OC(=O)CCCCC(=O)O (stereo not given)	9.63% [at 35.3 µM]	–
COC(=O)Nc1nc2ccc(C(=O)c3ccccc3)cc2[nH]1	–	0.848 µM (active)
OCC(F)(F)F	17.8%	–
CNc1ccc([N+](=O)[O-])cc1	-11.7%	–
CC(C)(C)C1CCC(=O)CC1	3.3%	–
Cc1cc(C)c(/C=C2\C(=O)Nc3ccccc32)[nH]1	-11.7% [at 35.3 µM]	–
C#CC1(O)CC[C@H]2[C@@H]3CCC4=CCCC[C@@H]4[C@H]3CC[C@@]21C (stereo not given in full)	–	17.4 µM (active) and 19 µM (active)
O=C(O)O	0.187% [at 6.97 µM]	–
CN(C)C(=O)COC(=O)Cc1ccc(OC(=O)c2ccc(N=C(N)N)cc2)cc1	0.27% [at 35.3 µM]	–
COc1cccc2c1C(=O)c1c(O)c3c(c(O)c1C2=O)C[C@@](O)(C(C)=O)C[C@@H]3O[C@H]1C[C@H](N)[C@H](O)[C@H](C)O1	–	69.6 nM (active) and 3.4 nM (active)
CC/C=C\CCCCCO	8.2%	–
CCCCNS(=O)(=O)c1ccc(C)cc1	-21.6%	–
CCc1cccc(CC)c1NC(=O)CN(CC(=O)O)CC(=O)O	1.21% [at 35.3 µM]	–
CN(C)Cc1ccccc1O	1.37%	–
Cc1ccc(C(C)C)cc2c(C)ccc1-2	-4.18% [at 35.3 µM]	–
O=C1c2ccccc2C(=O)N1SC1CCCCC1	–	24.5 µM (active) and 38.9 µM (active)
CC(C)CCCCCOC(=O)CCS	-2.48%	–
CCCCCCC1CCCC(=O)O1 (stereo not given)	0.903%	–

SMILES	activity change, negative = cytotoxic	Potency
CCOC(=O)c1ccc(C2CCC(NC[C@H](O)COc3ccc(O)c(NS(C)(=O)=O)c3)CC2)cc1 (stereo not given in full)	–	20.2 µM (active)
COc1cc(S(=O)(=O)O)c(C)cc1N=Nc1c(O)ccc2cc(S(=O)(=O)O)ccc12	-8.96%	–
COc1c(C)c2c(c(O)c1C/C=C(\C)CCC(=O)OCCN1CCOCC1)C(=O)OC2	-23.4% [at 35.3 µM]	–
O=C(O)c1cc(O)c2ccccc2c1O	–	43.6 µM (active)
NC(=S)NC(N)=S	6.09%	–
S=c1nccc[nH]1	10.7%	–
Clc1ccnc(Cl)n1	20.6%	–
CC(=O)OCC=C(C)C	5.48% [at 35.3 µM]	–
C#C[C@]1(OC(C)=O)CC[C@H]2[C@@H]3CCC4=C[C@@H](OC(C)=O)CC[C@@H]4[C@H]3CC[C@@]21C	–	21.3 µM (active)
COc1ccc2cc1Oc1ccc(cc1)C[C@H]1c3c(cc4c(c3Oc3cc5c(cc3OC)CCN(C)[C@@H]5C2)OCO4)CCN1C	–	5.35 µM (active)
CCCCOC(=O)CC	1.3%	–
O=C(O)Cc1ccc2c(c1)C(=O)c1ccccc1CO2	0.535% [at 35.3 µM]	–
CC(CCc1ccccc1)NCC(O)c1ccc(O)c(C(N)=O)c1 (stereo not given)	0.812%	–
O=C(O)c1cc(N=Nc2ccc([N+](=O)[O-])cc2)ccc1O	-12.2%	–
CCCCCCOC(=O)C(C)CC (stereo not given)	-1.19%	–
O[C@@H]([C@H](O)[C@H](O)CBr)[C@H](O)CBr	8.44%	–
c1ccc(SSc2ccccc2)cc1	-13.2%	–
COC(=O)c1ccccc1C	-1.33%	–
CCCC1CCC(=O)CC1	10.2%	–
CCC(CC)(CC(=O)Nc1cccc(/C=C/c2nc(C3CCC3)cs2)c1)C(=O)O	-15.5% [at 35.3 µM]	–
